{"source": "PubChem BioAssay AID1159580", "about": "(chemical genetic matrix, 2015)", "test": "chemical genetic growth profiling, strain panel (AID 1159580);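 further: tested at 20 µM; growth read once vehicle control cultures reached saturation at 30 °C; 1 = growth at the plate median or of vehicle wells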", "conditions": "S. cerevisiae deletion strains, growth OD", "note": "Out of some 5,500 compounds screened, about 2,000 (36%) were called active. Another 18% or so got no clear call; they are omitted. This is one part of the list. Unmarked numbers belong to inactive results. No stated cut-off is given here; in the data, active means normalized growth mostly below about 0.91 (no sharp cut-off); inconclusive means no clear call, values can overlap the other calls; inactive means mostly above about 0.92."}
{"smiles": "N#Cc1c(N)sc2c1CCc1ccccc1-2", "values": [{"measurement": "normalized growth", "setting": "locus YAR019C, strain CDC15, stronger effect = lower value", "result": 0.896}, {"measurement": "normalized growth", "setting": "locus YBL105C, strain PKC1, stronger effect = lower value", "result": "0.897 (active)"}, {"measurement": "normalized growth", "setting": "locus YBR135W, strain CKS1, stronger effect = lower value", "result": 0.898}, {"measurement": "normalized growth", "setting": "locus YBR136W, strain MEC1, stronger effect = lower value", "result": 0.896}, {"measurement": "normalized growth", "setting": "locus YBR160W, strain CDC28, stronger effect = lower value", "result": 0.905}, {"measurement": "normalized growth", "setting": "locus YDL017W, strain CDC7, stronger effect = lower value", "result": "0.899 (active)"}, {"measurement": "normalized growth", "setting": "locus YDL028C, strain MPS1, stronger effect = lower value", "result": 0.898}, {"measurement": "normalized growth", "setting": "locus YDL101C, strain DUN1, stronger effect = lower value", "result": 0.929}, {"measurement": "normalized growth", "setting": "locus YDL108W, strain KIN28, stronger effect = lower value", "result": 0.898}, {"measurement": "normalized growth", "setting": "locus YDL132W, strain cdc53, stronger effect = lower value", "result": "0.884 (active)"}, {"measurement": "normalized growth", "setting": "locus YDL214C, strain PRR2, stronger effect = lower value", "result": "0.671 (active)"}, {"measurement": "normalized growth", "setting": "locus YDR052C, strain DBF4, stronger effect = lower value", "result": "0.905 (active)"}, {"measurement": "normalized growth", "setting": "locus YDR054C, strain cdc34, stronger effect = lower value", "result": 0.89}, {"measurement": "normalized growth", "setting": "locus YDR226W, strain ADK1, stronger effect = lower value", "result": "0.887 (active)"}, {"measurement": "normalized growth", "setting": "locus YDR477W, strain SNF1, stronger effect = lower value", "result": "0.546 (active)"}, {"measurement": "normalized growth", "setting": "locus YER123W, strain YCK3, stronger effect = lower value", "result": "0.596 (active)"}, {"measurement": "normalized growth", "setting": "locus YER133W, strain GLC7, stronger effect = lower value", "result": "0.499 (active)"}, {"measurement": "normalized growth", "setting": "locus YFL009W, strain cdc4, stronger effect = lower value", "result": 0.903}, {"measurement": "normalized growth", "setting": "locus YFL029C, strain CAK1, stronger effect = lower value", "result": 0.891}, {"measurement": "normalized growth", "setting": "locus YFR003C, strain YPI1, stronger effect = lower value", "result": "0.894 (active)"}, {"measurement": "normalized growth", "setting": "locus YFR019W, strain FAB1, stronger effect = lower value", "result": 0.833}, {"measurement": "normalized growth", "setting": "locus YFR028C, strain CDC14, stronger effect = lower value", "result": "0.884 (active)"}, {"measurement": "normalized growth", "setting": "locus YGR040W, strain KSS1, stronger effect = lower value", "result": "0.452 (active)"}, {"measurement": "normalized growth", "setting": "locus YGR052W, strain FMP48, stronger effect = lower value", "result": "0.508 (active)"}, {"measurement": "normalized growth", "setting": "locus YGR092W, strain DBF2, stronger effect = lower value", "result": 0.545}, {"measurement": "normalized growth", "setting": "locus YHR030C, strain SLT2, stronger effect = lower value", "result": "0.479 (active)"}, {"measurement": "normalized growth", "setting": "locus YHR079C, strain IRE1, stronger effect = lower value", "result": 0.593}, {"measurement": "normalized growth", "setting": "locus YHR082C, strain KSP1, stronger effect = lower value", "result": "0.568 (active)"}, {"measurement": "normalized growth", "setting": "locus YHR205W, strain SCH9, stronger effect = lower value", "result": "0.558 (active)"}, {"measurement": "normalized growth", "setting": "locus YIL147C, strain SLN1, stronger effect = lower value", "result": 0.894}, {"measurement": "normalized growth", "setting": "locus YJL095W, strain BCK1, stronger effect = lower value", "result": 0.508}, {"measurement": "normalized growth", "setting": "locus YJL128C, strain PBS2, stronger effect = lower value", "result": 0.918}, {"measurement": "normalized growth", "setting": "locus YJL157C, strain FAR1, stronger effect = lower value", "result": "0.605 (active)"}, {"measurement": "normalized growth", "setting": "locus YJR016C, strain ILV3, stronger effect = lower value", "result": "0.892 (active)"}, {"measurement": "normalized growth", "setting": "locus YJR066W, strain TOR1 (second series), stronger effect = lower value", "result": "0.474 (active)"}, {"measurement": "normalized growth", "setting": "locus YJR066W, strain TOR1, stronger effect = lower value", "result": "0.458 (active)"}, {"measurement": "normalized growth", "setting": "locus YKL048C, strain ELM1, stronger effect = lower value", "result": "0.798 (active)"}, {"measurement": "normalized growth", "setting": "locus YKL067W, strain YNK1, stronger effect = lower value", "result": "0.664 (active)"}, {"measurement": "normalized growth", "setting": "locus YKL101W, strain HSL1, stronger effect = lower value", "result": "0.66 (active)"}, {"measurement": "normalized growth", "setting": "locus YKL193C, strain SDS22, stronger effect = lower value", "result": "0.888 (active)"}, {"measurement": "normalized growth", "setting": "locus YKL203C, strain TOR2, stronger effect = lower value", "result": "0.489 (active)"}, {"measurement": "normalized growth", "setting": "locus YLR113W, strain HOG1, stronger effect = lower value", "result": "0.806 (active)"}, {"measurement": "normalized growth", "setting": "locus YLR133W, strain CKI1, stronger effect = lower value", "result": "0.593 (active)"}, {"measurement": "normalized growth", "setting": "locus YLR403W, strain SFP1, stronger effect = lower value", "result": "0.401 (active)"}, {"measurement": "normalized growth", "setting": "locus YML070W, strain DAK1, stronger effect = lower value", "result": "0.642 (active)"}, {"measurement": "normalized growth", "setting": "locus YMR001C, strain CDC5, stronger effect = lower value", "result": "0.886 (active)"}, {"measurement": "normalized growth", "setting": "locus YMR205C, strain PFK2 (second series), stronger effect = lower value", "result": "0.69 (active)"}, {"measurement": "normalized growth", "setting": "locus YMR277W, strain FCP1, stronger effect = lower value", "result": "0.88 (active)"}, {"measurement": "normalized growth", "setting": "locus YNL006W, strain LST8, stronger effect = lower value", "result": "0.903 (active)"}, {"measurement": "normalized growth", "setting": "locus YNL020C, strain ARK1, stronger effect = lower value", "result": "0.611 (active)"}, {"measurement": "normalized growth", "setting": "locus YNL161W, strain CBK1, stronger effect = lower value", "result": "0.898 (active)"}, {"measurement": "normalized growth", "setting": "locus YNL183C, strain NPR1, stronger effect = lower value", "result": "0.492 (active)"}, {"measurement": "normalized growth", "setting": "locus YNL207W, strain RIO2, stronger effect = lower value", "result": "0.867 (active)"}, {"measurement": "normalized growth", "setting": "locus YNL222W, strain SSU72, stronger effect = lower value", "result": 0.897}, {"measurement": "normalized growth", "setting": "locus YNL307C, strain MCK1 (second series), stronger effect = lower value", "result": "0.508 (active)"}, {"measurement": "normalized growth", "setting": "locus YOL078W, strain AVO1, stronger effect = lower value", "result": 0.898}, {"measurement": "normalized growth", "setting": "locus YOL136C, strain PFK27, stronger effect = lower value", "result": "0.636 (active)"}, {"measurement": "normalized growth", "setting": "locus YOR061W, strain CKA2, stronger effect = lower value", "result": "0.616 (active)"}, {"measurement": "normalized growth", "setting": "locus YOR119C, strain RIO1, stronger effect = lower value", "result": "0.506 (active)"}, {"measurement": "normalized growth", "setting": "locus YOR231W, strain MKK1, stronger effect = lower value", "result": 0.653}, {"measurement": "normalized growth", "setting": "locus YOR329C, strain SCD5, stronger effect = lower value", "result": 0.91}, {"measurement": "normalized growth", "setting": "locus YPL031C, strain PHO85, stronger effect = lower value", "result": "0.464 (active)"}, {"measurement": "normalized growth", "setting": "locus YPL153C, strain RAD53, stronger effect = lower value", "result": "0.494 (active)"}, {"measurement": "normalized growth", "setting": "locus YPL204W, strain HRR25, stronger effect = lower value", "result": "0.491 (active)"}, {"measurement": "normalized growth", "setting": "locus YPL209C, strain IPL1, stronger effect = lower value", "result": "0.888 (active)"}, {"measurement": "normalized growth", "setting": "locus YPL256C, strain CLN2, stronger effect = lower value", "result": 0.97}, {"measurement": "normalized growth", "setting": "locus YPR025C, strain CCL1, stronger effect = lower value", "result": 0.911}, {"measurement": "normalized growth", "setting": "locus YPR106W, strain ISR1, stronger effect = lower value", "result": 0.918}, {"measurement": "normalized growth", "setting": "locus YPR111W, strain DBF20, stronger effect = lower value", "result": 0.912}, {"measurement": "normalized growth", "setting": "strain NNK1, stronger effect = lower value", "result": 0.915}, {"measurement": "normalized growth", "setting": "strain TSCII, stronger effect = lower value", "result": 0.899}]}
